Test [1] in a line: qHTS assay to identify small molecule antagonists of the estrogen receptor alpha (ER-alpha) signaling pathway using the BG1 cell line in the presence of 0.1 nM 17-beta-estradiol - cell viability counter screen (AID 1259241). Note: nearly all actives have a fitted effect of over 40% in size. Note: potency is the fitted concentration of half-maximal effect. The procedure, abridged:
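The cell line endogenously expresses full-length ER-alpha and carries four EREs driving luciferase. Cells are cultured 5 days hormone-free, treated 22 hr with compounds and 0.1 nM estradiol, then viability is read by fluorescence.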
For orientation: Quantitative high-throughput screening tests each substance at several concentrations.

The nature of test [2]: qHTS assay to identify small molecule antagonists of the androgen receptor (AR) signaling pathway using the MDA cell line in the presence of 0.5 nM R1881 - cell viability counter screen (AID 1259242). Note: nearly all actives have a fitted effect of over 45% in size. The procedure, abridged:
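Fluorescence from CellTiter-Fluor, which reports protease activity of live cells, was read 30 min after reagent addition to MDA-kb2 cells that had been incubated 16 hr with compound and 0.5 nM R1881.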

The nature of test [3]: qHTS assay to identify small molecule HDAC inhibitors (AID 1259364). Note: top concentration of the series differs between compounds; nearly all actives have a fitted effect of over 45% in size. In outline: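 Endogenous HDAC class I/II activity was measured in wild-type HCT-116 cells by HDAC-Glo luminescence after 2 h compound treatment.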
Test [4] in a line: qHTS assay to identify small molecule HDAC inhibitors - cell viability counter screen (AID 1259365). Note: series mostly up to about 92 µM; nearly all actives have a fitted effect of over 50% in size. In outline: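 Viability readout: CellTiter-Glo luminescence. Wild-type HCT-116 cells, 2hr compound treatment following overnight attachment at 37 C.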
Test [5] can be described thus: qHTS assay to identify small molecule agonists of the sonic hedgehog signaling (Shh) pathway - cell viability counter screen (AID 1259366). Note: nearly all actives have a fitted effect of over 50% in size. Note: potency is the fitted concentration of half-maximal effect. The procedure, abridged: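 Viability measured fluorometrically (CellTiter-Fluor, 1hr, 37C) in 3T3 Gli1-Luc reporter cells after 23hr compound exposure within a 24hr incubation at 37C/5% CO2.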
Test [6] can be described thus: qHTS assay to identify small molecule agonists of the sonic hedgehog signaling (Shh) pathway (AID 1259368; calls by dose curve;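 note: NIH/3T3-derived 3T3Gli1-Luc cells carrying a stable Gli1-driven firefly luciferase reporter; series mostly up to about 92 µM; nearly all actives have a fitted effect of over 15% in size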). In outline: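 Luminescent signal was taken as a measure of Gli1-controlled luciferase expression in stably transfected NIH/3T3-derived cells that had been treated for 24 hr with compounds delivered in DMSO.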
Test [7] is described as follows: qHTS assay to identify small molecule antagonists of the sonic hedgehog signaling (Shh) pathway (AID 1259369; calls by dose curve; note: nearly all actives have a fitted effect of over 45% in size; note: potency is the fitted concentration of half-maximal effect). In outline: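 Screening used 3T3Gli1-Luc cells at 2,000 per well, compounds delivered in DMSO, and conditioned medium as agonist stimulus; plates incubated 24hr at 37 C and 5% CO2 before a 30min luciferase step.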
Test [8] concerns the target Estrogen receptor beta (Homo sapiens) (UniProt Q92731). In words: qHTS assay to identify small molecule agonists of the estrogen receptor beta (ER-beta) signaling pathway (AID 1259377; active = well fitted activation curve with a large enough effect in the signal ratio in the repeat runs, not every such curve was filed as active; the % refers to the signal ratio). In outline:
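A UAS-controlled beta-lactamase reporter in ER-beta-UAS-bla HEK293T cells reports receptor activation. Compounds act for 16 hr at 37C in 2% charcoal-stripped serum, and a FRET substrate is read by fluorescence after 2 hours.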

The target is the same in test [9]. In words: qHTS assay to identify small molecule antagonists of the estrogen receptor beta (ER-beta) signaling pathway (AID 1259378; active = well fitted inhibition curve with a large enough effect in the signal ratio in the repeat runs, not every such curve was filed as active; the % refers to the signal ratio). The procedure, abridged:
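Antagonist mode: compounds added to beta-lactamase reporter HEK293T ER-beta-UAS cells stimulated with E2 (1nM final), 16 hr at 37C. LiveBLAzer B/G FRET substrate, 2 hours room temperature, fluorescence read-out.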

A short description of test [10]: qHTS assay to identify small molecule agonists of the androgen receptor (AR) signaling pathway in the presence of an antagonist - cell viability counter screen (AID 1259379). Note: nearly all actives have a fitted effect of over 25% in size. Note: potency is the fitted concentration of half-maximal effect. The procedure, abridged: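 In MDA-kb2 cells (human breast carcinoma, MMTV-luciferase), compounds at 15 concentrations plus 3.0uM nilutamide; 16 hr, 37C, 0% CO2; CellTiter-Fluor fluorescence read for viability.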

Test [11] in a line: qHTS assay to identify small molecule agonists of the estrogen receptor beta (ER-beta) signaling pathway - cell viability counter screen (AID 1259380). Note: nearly all actives have a fitted effect of over 30% in size. Note: potency is the fitted concentration of half-maximal effect. The procedure, abridged:
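Viability of ER-beta-UAS-bla HEK293T cells was determined by CellTiter-Glo luminescence following 16 hr treatment with test compounds at 37C.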

Test [12] in a line: qHTS assay to identify small molecule antagonists of the estrogen receptor beta (ER-beta) signaling pathway - cell viability counter screen (AID 1259382).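 Note: HEK293T cells carrying ER-beta-UAS-bla reporter stimulated with estradiol; series mostly up to about 92 µM; nearly all actives have a fitted effect of over 55% in size.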 The procedure, abridged:
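Tox21 10K library tested in qHTS format on ER-beta-bla HEK293T cells stimulated with 1nM E2; 16 hr treatment at 37C. Same-well CellTiter-Glo luminescence served as the cell viability measure.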

A short description of test [13]: qHTS assay to identify small molecule agonists or antagonists of the thyroid stimulating hormone receptor (TSHR) signaling pathway - wild type cell line counter screen (AID 1259384; calls by dose curve). The procedure, abridged:
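Counter screen in untransfected Hek293: compounds (15-point titration, triplicate) plus phosphodiesterase inhibitor Ro20-1724 added after 18 h plating; 30 min RT. Intracellular cAMP via competitive d2/cryptate immunoassay, 1 h incubation.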

The target in test [14] is Thyrotropin receptor (Homo sapiens) (UniProt P16473). As to the kind of experiment: qHTS assay to identify small molecule antagonists of the thyroid stimulating hormone receptor (TSHR) signaling pathway (AID 1259385; calls by dose curve; note: nearly all actives have a fitted effect of over 20% in size). The procedure, abridged: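 Antagonist mode: compound-treated TSHR-expressing HEK293 cells were stimulated with 1.5 ng/mL TSH (final) in presence of Ro20-1724 for 30 min at RT. HTRF cAMP detection after 1 h; each compound tested at 15 concentrations, triplicate.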

Test [15] in a line: qHTS assay to identify small molecule antagonists of the sonic hedgehog signaling (Shh) pathway - cell viability counter screen (AID 1259367). Note: nearly all actives have a fitted effect of over 55% in size. Note: potency is the fitted concentration of half-maximal effect. The procedure, abridged:
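Cells: 3T3 Gli1-Luc, 2,000/well, 4 hr pre-incubation. Compounds in DMSO, then conditioned medium. Incubation 24 hr, 37C, 5% CO2. CellTiter-Fluor at 23 hr, 1 hr, fluorescence.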

Test [16] deals with Estrogen receptor (Homo sapiens) (UniProt P03372). As to the kind of experiment: qHTS assay to identify small molecule antagonists of the estrogen receptor alpha (ER-alpha) signaling pathway using the BG1 cell line in the presence of 0.1 nM 17-beta-estradiol (AID 1259244). Note: nearly all actives have a fitted effect of over 50% in size. Note: potency is the fitted concentration of half-maximal effect. The procedure, abridged: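 Quantitative high-throughput screen in VM7Luc4E2 cells: compound plus 0.1 nM E2 (final), 22 h, 37C, 5% CO2; ONE-Glo added, 30 min room temperature, luminescence measured.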

Test [17] in a line: qHTS assay to identify small molecule phospholipidosis (PLD) inducers (AID 1259344; active = well fitted curve in the direction sought with a large enough effect; an effect the other way counts as inactive or inconclusive). In outline:
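Phospholipidosis is scored by imaging LipidTOX-stained pits in HepG2 cells exposed to compound for 24 h at 37 C; pit counts and integrated intensities per well and per cell serve as outputs.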

In test [18] the target is Estrogen receptor (Homo sapiens) (UniProt P03372). In words: qHTS assay to identify small molecule agonists of the estrogen receptor alpha (ER-alpha) signaling pathway in the presence of an antagonist (AID 1259383; calls by dose curve; note: top concentration of the series differs between compounds; nearly all actives have a fitted effect of over 15% in size). In outline: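 In VM7Luc4E2 cells, 4,000 per well, compounds at 15 concentrations were co-incubated 22hr at 37C with 10.0nM final ICI-182,780. Luminescence from the stably transfected 4×ERE-luciferase reporter was recorded 30min after ONE-Glo addition.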

These results are taken from PubChem BioAssay (Tox21).

Results filed as inconclusive are left out. Calls of active or inactive are those of the source. Unless noted, calls come from the whole dose curve; as a rule, active = well fitted curve in the direction sought with a large enough effect in the repeat runs; inconclusive = weak or mixed curves; inactive = no such curve, though single readings can be large; an effect the other way counts as inactive or inconclusive.

Sequence of Estrogen receptor (Homo sapiens) (P03372 whole entry, looked up): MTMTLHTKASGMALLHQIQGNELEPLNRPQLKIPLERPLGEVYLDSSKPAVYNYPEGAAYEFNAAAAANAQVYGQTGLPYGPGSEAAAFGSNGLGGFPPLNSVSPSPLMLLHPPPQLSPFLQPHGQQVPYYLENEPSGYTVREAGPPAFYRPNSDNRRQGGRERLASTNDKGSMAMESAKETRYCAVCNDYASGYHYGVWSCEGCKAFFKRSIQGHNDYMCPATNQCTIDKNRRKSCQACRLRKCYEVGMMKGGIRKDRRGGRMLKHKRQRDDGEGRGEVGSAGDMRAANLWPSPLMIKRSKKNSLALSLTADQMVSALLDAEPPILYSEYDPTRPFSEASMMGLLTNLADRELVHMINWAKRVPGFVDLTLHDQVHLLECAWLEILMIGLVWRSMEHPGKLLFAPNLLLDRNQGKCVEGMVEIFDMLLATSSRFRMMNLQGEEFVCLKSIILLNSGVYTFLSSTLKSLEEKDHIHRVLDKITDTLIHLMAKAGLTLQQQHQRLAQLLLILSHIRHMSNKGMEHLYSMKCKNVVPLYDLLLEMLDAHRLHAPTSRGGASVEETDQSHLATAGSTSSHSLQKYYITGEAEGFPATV
Sequence of Estrogen receptor beta (Homo sapiens) (Q92731 whole entry, looked up): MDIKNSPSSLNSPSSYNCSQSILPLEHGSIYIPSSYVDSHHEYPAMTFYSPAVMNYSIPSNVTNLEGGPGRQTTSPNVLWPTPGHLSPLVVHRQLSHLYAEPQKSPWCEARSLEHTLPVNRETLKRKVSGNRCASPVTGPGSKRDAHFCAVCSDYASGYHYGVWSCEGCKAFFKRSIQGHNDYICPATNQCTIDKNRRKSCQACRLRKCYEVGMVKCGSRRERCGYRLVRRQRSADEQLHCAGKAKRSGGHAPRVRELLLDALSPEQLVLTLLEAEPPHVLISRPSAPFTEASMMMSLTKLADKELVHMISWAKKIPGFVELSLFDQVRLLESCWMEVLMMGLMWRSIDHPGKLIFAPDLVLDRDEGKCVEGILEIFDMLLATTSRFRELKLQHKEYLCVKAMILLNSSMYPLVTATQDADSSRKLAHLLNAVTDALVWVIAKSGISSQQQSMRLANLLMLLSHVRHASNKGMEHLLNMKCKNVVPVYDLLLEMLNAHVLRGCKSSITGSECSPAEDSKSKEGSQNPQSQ
Sequence of Thyrotropin receptor (Homo sapiens) (P16473 whole entry, looked up): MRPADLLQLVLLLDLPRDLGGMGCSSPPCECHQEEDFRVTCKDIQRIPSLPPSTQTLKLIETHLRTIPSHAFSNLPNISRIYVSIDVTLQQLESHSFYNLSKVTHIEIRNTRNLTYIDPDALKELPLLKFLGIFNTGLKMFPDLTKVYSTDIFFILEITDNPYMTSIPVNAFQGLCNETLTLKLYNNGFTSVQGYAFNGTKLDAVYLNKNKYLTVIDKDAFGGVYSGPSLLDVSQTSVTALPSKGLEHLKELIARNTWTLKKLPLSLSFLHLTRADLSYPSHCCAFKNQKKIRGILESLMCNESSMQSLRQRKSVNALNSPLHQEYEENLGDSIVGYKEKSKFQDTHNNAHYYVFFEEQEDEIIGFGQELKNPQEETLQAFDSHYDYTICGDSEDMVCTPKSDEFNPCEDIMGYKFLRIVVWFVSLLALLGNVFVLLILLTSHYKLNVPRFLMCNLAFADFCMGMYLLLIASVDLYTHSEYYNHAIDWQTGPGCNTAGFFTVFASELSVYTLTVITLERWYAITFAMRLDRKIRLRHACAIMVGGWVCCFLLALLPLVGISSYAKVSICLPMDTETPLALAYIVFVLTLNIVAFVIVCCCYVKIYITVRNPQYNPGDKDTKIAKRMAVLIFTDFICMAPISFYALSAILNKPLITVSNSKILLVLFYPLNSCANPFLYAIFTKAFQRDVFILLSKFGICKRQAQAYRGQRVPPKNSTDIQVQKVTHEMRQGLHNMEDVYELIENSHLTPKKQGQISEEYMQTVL

Turning to `CC(O)C(C)O` (configuration not stated), the Potency result in test [1], in [2], in [3], in [5], in [6] and in test [7] was “inactive” in each case. In addition, the Potency entry in [8], in test [9], in test [10], in test [11], in test [12] and in test [14] was “inactive” each time. The result in [4] and in test [13] was inactive.

As to `CCc1ccc(C(=O)C(C)CN2CCCCC2)cc1` (configuration not stated), the Potency entry in test [1], in [2], in test [3], in test [5], in [15] and in test [6] was “inactive” each time. Besides, the Potency entry in test [7], in [10], in test [11], in [12] and in test [14] was “inactive” throughout. The outcome in test [13] was inactive.

As to `COc1ccc(/C=C/S(=O)(=O)NC(=O)c2ccc(C)cc2Cl)cc1`, the Potency entry in [1], in [2], in test [5], in test [15], in test [6] and in [7] was “inactive” each time. Besides, the Potency result in test [8], in [10] and in test [14] was “inactive” each time.

For `CCC(C)CCCC(C)(C)O` (configuration not stated), the Potency result in test [1], in test [2], in test [5], in test [15], in test [6] and in [7] was “inactive” in each case. The Potency entry in [9], in test [10], in [11], in test [12] and in test [14] was “inactive” each time. Moreover, the outcome in [4] and in [13] was inactive.

As for `O=C(Nc1ccc2c(c1)Cc1ccccc1-2)C(F)(F)F`, the Potency entry in test [1], in test [2], in [5], in test [15], in test [6] and in test [7] was “inactive” in each case. Moreover, the Potency result in test [9], in [10], in test [11] and in test [12] was “inactive” in each case. For the same molecule, the molecule was called inactive in test [4] and in [13].

For `CC(C)C[C@H](NC(=O)[C@H](Cc1ccccc1)NC(=O)c1cnccn1)B(O)O`, the Potency in [1] was 0.266 µM (active); in [16], 0.0596 µM (active); in test [5], 1.06 µM (active); in test [15], 5.31 µM (active); in test [10], 0.0473 µM (active); in test [11] it was 4.22 µM (active). The Potency entry in test [17], in test [3], in test [6], in test [7], in [18] and in [14] was “inactive” each time. Further, the outcome in [4] and in [13] was inactive.

With `Oc1ccc(CCNCCCCCCNCCc2ccccc2)cc1O`, the Potency entry in test [2], in test [16], in [3], in [6], in test [11] and in [18] was “inactive” in each case. For the same molecule, in test [14], the Potency result was “inactive”. Also, the molecule was called inactive in test [4] and in test [13]. Besides, the Potency in test [5] is 29.8 µM (active); in [7], 9.44 µM (active).

For the molecule `CC(C)CCCCCCCOC(=O)c1ccc(C(=O)OCCCCCCCC(C)C)c(C(=O)OCCCCCCCC(C)C)c1`, the Potency entry in [1], in test [2], in [5], in [6], in [8] and in [9] was “inactive” each time. Moreover, the Potency entry in test [10], in test [11], in test [12] and in test [14] was “inactive” each time. The molecule was called inactive in test [4]. The Potency in [7] is 4.78 µM (active).

Regarding `O=C(O)c1cc(C(=O)O)cc([N+](=O)[O-])c1`, the Potency result in test [1], in test [2], in test [3], in [5], in [6] and in test [7] was “inactive” each time. Besides, the Potency result in test [10], in [11], in test [12] and in test [14] was “inactive” in each case. Besides, the molecule was classed as inactive in test [4] and in test [13].

With `C[C@]12CCC(=O)C=C1[C@@H]1C[C@@H]1[C@H]1[C@@H]3[C@@H]4C[C@@H]4[C@@]4(CCC(=O)O4)[C@@]3(C)CC[C@@H]12`, the Potency result in [1], in [2], in test [3], in [5], in [15] and in test [6] was “inactive” each time. The Potency entry in [10] and in test [12] was “inactive” in each case.
